Bioassay records deposited in PubChem by Paczesny and Yang Labs, IUPUI and University of Michigan.
ST2 IL33 inh – inhibitors of human ST2 (IL1RL1) binding to IL-33. Q01638. AlphaLISA ST2-Fc/biotin-IL-33 interaction, 1 h. inhibition, % for hits at 17 µM. actives 2.3% (n = 78,000). AID 1259354; in the data active = inhibition above about 30%
Target sequence (Q01638 whole entry, looked up): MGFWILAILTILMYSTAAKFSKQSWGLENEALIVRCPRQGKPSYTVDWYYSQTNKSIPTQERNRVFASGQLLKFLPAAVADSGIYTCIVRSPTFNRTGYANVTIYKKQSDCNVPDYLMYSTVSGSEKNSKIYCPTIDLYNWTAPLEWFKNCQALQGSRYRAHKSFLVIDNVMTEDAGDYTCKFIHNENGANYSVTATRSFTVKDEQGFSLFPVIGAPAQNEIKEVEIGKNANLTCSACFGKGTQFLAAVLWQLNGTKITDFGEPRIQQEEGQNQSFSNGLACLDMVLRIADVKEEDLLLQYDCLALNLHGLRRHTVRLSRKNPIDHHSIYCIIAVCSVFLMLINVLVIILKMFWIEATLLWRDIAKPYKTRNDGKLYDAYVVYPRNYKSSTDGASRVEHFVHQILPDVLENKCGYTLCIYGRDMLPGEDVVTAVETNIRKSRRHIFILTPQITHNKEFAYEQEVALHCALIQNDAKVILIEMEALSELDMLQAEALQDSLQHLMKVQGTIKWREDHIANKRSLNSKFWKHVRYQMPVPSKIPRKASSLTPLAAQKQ
Hits are given with their value; 0 = inactive; ! = a repeat was not active. The sample as a whole holds a higher share of hits than the screen did.

SMILES	ST2 IL33 inh
O=C(c1cnc2ccccn2c1=O)N1CCCC(N2CCN(c3ccc(F)cc3)CC2)C1 (configuration not stated)	0
O=C(NC1CCCCCC1)c1ccccc1[N+](=O)[O-]	0
CCOc1ccc(S(=O)(=O)NCCO)cc1	0
CS(=O)CCC(C(=O)O)N1C(=O)c2ccccc2C1=O (configuration not stated)	38%!
CNc1nc2c(C)cccn2c(=O)c1C=NCCO	83%
CCOc1ccccc1N(CC(=O)Nc1ccc(Cl)cc1C)S(C)(=O)=O	0
O=C1/C(=C/c2c[nH]c3ccccc23)CC/C1=C\c1c[nH]c2ccccc12	0
COc1ccc(CC2CN(Cc3cccn3-c3ncccn3)CCO2)cc1 (configuration not stated)	0
CC(C)(C)NCc1ccc([N+](=O)[O-])cc1	0
CCC(C)N=Cc1c(NCCO)nc2c(C)cccn2c1=O (configuration not stated)	0
COc1ccc(CN2CCN(c3cccc(C)c3C)CC2)c(OC)c1OC	0
CCN1CCCC1CNC(=O)CCC1CCN(Cc2ccccn2)CC1 (configuration not stated)	0
CC(C)(C)C(=O)/C=C(N)\C=C\c1ccccc1	37%
COc1ccc(C2CC(=O)C3=C(C2)Nc2ccccc2NC3c2ccc(C)s2)cc1 (configuration not stated)	30%
Cc1ccc2c(Cl)c(C(=O)N3CCCCC3)sc2c1	0
O=C(CN1C(=O)/C(=C/c2ccccc2F)Sc2ccccc21)NCCN1CCOCC1	0
CC(C)Oc1ccc(C(=O)Nc2c3c(nn2-c2ccc(F)cc2)CS(=O)C3)cc1 (configuration not stated)	0
O=C1C(=C(c2ccccc2)c2ccccc2)C(=O)c2ccccc21	39%
O=C(O)C1CCCCC1C(=O)Nc1nc(-c2ccc(F)cc2)cs1 (configuration not stated)	0
CC1=C(C(=O)Nc2ccccn2)C(c2cccc(Br)c2)C2=C(CC(C)(C)CC2=O)N1 (configuration not stated)	0
COc1ccc(NC(=O)N[C@H]2C[C@@H](c3nc(-c4ccc(OC)cc4)no3)N(C)C2)cc1	0
CCOc1cc(OCC)cc(C(=O)Nc2cccc(-c3nc4ncccc4o3)c2)c1	0
O=C1CC(Nc2ccc(N3CCOCC3)cc2)C(=O)N1c1cccc([N+](=O)[O-])c1 (configuration not stated)	47.0%
Cc1cc(C)n(-c2cc(N3CC(C)OC(C)C3)ccc2[N+](=O)[O-])n1 (configuration not stated)	0
CC1CC(=O)N(Cc2ccccc2)c2ccccc2S1 (configuration not stated)	0
SMILES	ST2 IL33 inh
Cc1ccc(C(CC(=O)Nc2ccccc2C)c2ccccc2)c(O)c1 (configuration not stated)	0
CC(=O)Nc1ccc(/C=C/c2ccccc2)cn1	0
O=c1[nH]c(Nc2ccccc2)nnc1Cc1ccccc1	0
CC1CCN(c2nc3c(c(=O)n(C)c(=O)n3C)n2Cc2ccccc2Cl)CC1	0
Cc1cc(CNC(=O)c2ccccc2-n2cncn2)c2[nH]c(C)c(C)c2c1	0
CCN(Cc1nc(COC)no1)C(=O)c1csnn1	0
CC(=O)c1ccc(N=Cc2c(C)[nH]n(-c3ccccc3)c2=O)cc1	0
O=S(=O)(NCc1ccccc1)N1CCCCC1c1nc2ccccc2[nH]1 (configuration not stated)	0
CC(=O)n1cc(/C=C2\N=C(c3cccc(C)c3)OC2=O)c2cc(Br)ccc21	0
CC1=NOC(=O)/C1=C\c1ccc(-c2ccc3c(c2)COC3=O)o1	0
CCCCS(=O)(=O)C(=C1NCCN1)S(=O)(=O)CCCC	0
c1cc(Nc2cccc3nccnc23)c2nccnc2c1	40.0%
OC1CCCN(c2ccnc(N3CCN(CCc4ccccc4)CC3)n2)C1 (configuration not stated)	0
C=CCNC(=O)CN(C)S(=O)(=O)c1ccc(C)cc1	0
O=C1C2C3c4ccccc4C(c4ccccc43)C2C(=O)N1c1ccc2c(c1)OCO2 (configuration not stated)	0
Cc1ccc(S(=O)(=O)N2CCCCC2)cc1C(=O)NC1CCCCC1	0
O=C(Nc1nc2ccccc2s1)c1ccc(S(=O)(=O)N2CCOCC2)cc1	0
O=C(c1cccc([N+](=O)[O-])c1)n1cc(Br)cn1	0
CCCS(=O)(=O)N1CCC(C(=O)NCCN2CCCCC2C)CC1 (configuration not stated)	0
c1ccc(OCCN2CCCCC2)cc1	0
Cc1cccc(C(=O)N2CCC(Cc3ccccc3)CC2)c1	0
CC(=O)c1ccc(N=Cc2ccc(C=Nc3ccc(C(C)=O)cc3)cc2)cc1	0
O=C(/C=C/c1ccccc1)CC(O)CCc1ccccc1 (configuration not stated)	0
CCOc1ccc(N2C(=O)S/C(=C\c3ccccc3)C2=O)cc1	0
CNCC(=O)N1CCCCC1CCc1cccs1 (configuration not stated)	0
SMILES	ST2 IL33 inh
Cc1ccc(C(=O)N2CCN(C(=O)c3ccccc3)C2c2ccc(N(C)C)cc2)cc1 (configuration not stated)	0
O=C(CN1C(=O)c2ccccc2C1=O)Nc1ccc(Br)cc1C(=O)O	0
CC(=O)Nc1cccc(OCc2cc(=O)n3cc(Cl)ccc3n2)c1	0
COc1cc(C2Nc3ccccc3NC3=C2C(=O)CC(c2ccccc2)C3)ccc1OC(C)=O (configuration not stated)	0
Cc1cc(C(=O)N2CCC(N3CCCC3=O)CC2)c2cccc(C)c2n1	0
CCOC(=O)c1oc2ccccc2c1NC(=O)c1cc(C)cc(C)c1	0
CN1C[C@@H](NC(=O)c2ccco2)C[C@H]1c1nc(-c2cccnc2)no1	49%
OCC1(CCOc2ccccc2)CCN(Cc2cc3ccccc3o2)CC1	0
CC1CCc2cc(F)ccc2N1S(=O)(=O)c1ccc([N+](=O)[O-])cc1 (configuration not stated)	36%
O=C(C(Cl)Cl)N1CCN(c2ccc([N+](=O)[O-])cc2)CC1	0
O=C1Nc2ccccc2C(O)(C(=O)NCCCN2CCCC2)N1c1ccc(Cl)c(Cl)c1 (configuration not stated)	0
Cn1cc(C(c2ccc([N+](=O)[O-])o2)c2cn(C)c3ccccc23)c2ccccc21	41.0%
O=C(COc1cccc2cccnc12)Nc1ccc(Oc2ccccc2)cc1	0
Cc1c(CC(Cl)(Cl)Cl)c2c(n1O)CC(C)(C)CC2=O	0
COCCCN1CCC(CNC2CCSCC2)C1 (configuration not stated)	0
O=C1c2ccccc2C(=O)N1CCSc1nc2ccccc2s1	0
Cc1ccc2c(c1)C1C=CCC1C(c1ccccc1Cl)N2 (configuration not stated)	33.0%
COc1ccc(S(=O)(=O)N=C2C=C(Nc3ccccc3)C(=O)c3ccccc32)cc1	85.0%
CC(C)COc1ccc2c(c1)c1c3c(nccn32)CCC1	38%
COc1cc(C2Oc3nc(SC)nnc3-c3ccccc3N2C(C)=O)cc(OC)c1OC (configuration not stated)	0
Cc1ccccc1OCCOc1ccc([N+](=O)[O-])cc1/C=C1\C(=O)NN(c2ccccc2)C1=O	35%
COc1cccc(C(=O)c2c[nH]c3ccc(C)cc3c2=O)c1	0
CC(=O)N1CCc2cc(Br)cc(S(=O)(=O)CCC(=O)Nc3ccc(F)cc3)c21	0
Cc1ccc(NS(=O)(=O)c2ccc3[nH]c(=O)c(=O)[nH]c3c2)cc1Cl	0
Cc1cccc(NC(=O)C(C)N(c2ccccc2)S(C)(=O)=O)c1 (configuration not stated)	0
CC1CCc2c(sc3nc4c5ccccc5c(Cl)nn4c(=O)c23)C1 (configuration not stated)	0
COc1ccc(-c2noc([C@@H]3C[C@H](NC(=O)Nc4ccc(C)cc4)CN3C)n2)cc1	0
CCc1nccc(-c2nccn2-c2ccc(OC)nc2OC)n1	0
COc1ccccc1/C=C1N=C(/C=C/c2ccccc2OC)OC\1=O	37%
COC(=O)c1c(NC(=O)c2ccccc2)c2cc(NC3CCSCC3)cnc2n1Cc1ccco1	0
